Nrf2 ARE act: activates Nrf2 signaling; AID 624171; AREc32 ARE-luciferase reporter (MCF7-derived line), luminescence, 24 h; 410,000 tested, 0.31% active; Potency, µM (titrated, usually from 46.1 µM), without a hit: at the top dose activation, most hits filed as activators; note: potency is the fitted concentration of half-maximal effect; % of control where 0% means no effect; nearly all actives have a fitted effect of over 65% in size
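Steps: seed AREc32_Fluc cells (1000/well, 5% FBS OPTI-MEM); incubate overnight at 37 deg C; add 23 nL compound; incubate 24 hr; add Steady-Glo; hold 30 min RT; read luminescence.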
IL2 activator: activators of IL-2; IL-2 activation reporter assay, cell-based qHTS; stimulated with anti-CD3/CD4/CD28 beads; in transgenic mouse T cells; activation, % (series mostly up to about 46 µM); 360,000 tested, 0.065% active; in the data active = activation above about 50%; inconclusive = mostly about 30% to 49%; note: 0% is about no effect
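Unstimulated transgenic mouse T cells preincubated 60 min with compound, then stimulated with anti-CD3/anti-CD4-coated beads plus anti-CD28 for 18 h at 37 degrees C. IL-2 response read as EGFP and DsRed fluorescence by plate cytometry.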
A549 viability: A549 cytotoxicity, counter-screen for Nrf2 inhibitors; A549 ARE-Fluc cells, CellTiter-Fluor viability, 18-24 h; Potency, µM (highest dose often 46 µM), for the others: top-dose activity change, negative = cytotoxicity, usual class: inhibitors; 390,000 tested, 0.16% active; note: potency is the fitted concentration of half-maximal effect; % is set by controls: 0 for no effect and ±100 for the full control effect
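A549 ARE-Fluc cells in 5% FBS OPTI-MEM, 5000 cells/well, rested 2 h then exposed to compounds in concentration-response for 18-24 h at 37 °C. Viability by CellTiter-Fluor fluorescence (Ex 405/Em 525) after 30 min; luciferase luminescence (BugLite, 15 min, RT) read afterwards.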
Nrf2 inh: inhibitors of Nrf2 signaling | AID 504444 | A549 ARE-Fluc reporter, luciferase luminescence, 18-24 h | Potency, µM (doses to about 46 µM), without a hit: top-dose activity change, negative = inhibition, most hits filed as inhibitors | 360,000 tested, 2.1% active; note: potency is the fitted concentration of half-maximal effect; % is set by controls: 0 for no effect and ±100 for the full control effect; nearly all actives have a fitted effect of over 60% in size
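Reporter: ARE-Fluc in A549. Exposure: 18-24 h, 37 °C, 5% CO2, 5% FBS OPTI-MEM. Readouts: fluorescent cytotoxicity (CellTiter-Fluor), then luminescent Nrf2 signal after BugLite.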
* hit, by the source's call; ? = inconclusive; . = no result given; [ ] = dose if it differs, or a comment. Shown are actives, neighbours in structure and some others; about 2.3% of the full set was active somewhere. Unless noted, calls come from the whole dose curve; as a rule, active = well fitted curve in the direction sought with a large enough effect; inconclusive = small, poorly fitted or top-dose-only effect, or another doubt; inactive = no such curve, though single readings can be large; an effect the other way counts as inactive or inconclusive.

SMILES | Nrf2 ARE act | IL2 activator | A549 viability | Nrf2 inh
O=C(COC(=O)C12CC3CC(CC(O)(C3)C1)C2)NCc1ccco1 | . | . | 0% | 22%
COc1cc(Cl)c(C)cc1NC(=O)c1cc2c(Cl)nc3ccc(C)cc3c2s1 | 6% | . | 0% | 6%
CC(C)(C)c1ccc(C(=O)NCc2ccc(Cl)cc2)cc1 | 0% | 2 | 1% | ?
Cc1nc2ccc(NS(=O)(=O)c3cccc([N+](=O)[O-])c3)cc2s1 | 8% | -1 | -12% | 18µM*
O=C(NCCCN1CCOCC1)C(=O)NCc1ccc(Cl)cc1 | 0% | -1 | -4% | -21%
CCc1cc2c(-c3ccccc3)cc(=O)oc2cc1OC(C)C(C)=O (configuration not stated) | 6% | -1 | 0% | 6.5µM*
O=C(Nc1cccc2ncccc12)c1ccccc1F | 13µM* | 4 | -8% | 8%
Cc1ccc(C)c(NS(=O)(=O)c2cc(C(=O)N3CCc4ccccc4C3)ccc2Cl)c1 | -1% | -2 | -18%[1.84 µM] | 18µM*
COc1cc2c(cc1OC)/C(=C/C(=O)c1cccc([N+](=O)[O-])c1)NCC2 | 5% | -1 | ? | 13µM*
CCCN1C(C(=O)c2ccccc2)=C(OC(=O)COc2ccccc2)c2ccccc2S1(=O)=O | -2% | . | ? | 23µM*
CCN(C(=O)COC(=O)C1CCC(C(C)(C)C)CC1)c1c(N)n(Cc2ccccc2)c(=O)[nH]c1=O (configuration not stated) | 0% | -1 | -20% | 13µM*
Cn1nc(C(=O)NCc2ccc(F)cc2)c2c1-c1ccccc1S(=O)(=O)C2 | -4% | 2 | -10% | 10µM*
O=C(/C=C\c1ccccc1[N+](=O)[O-])Nc1ccccc1 | 11µM* | 1 | -1% | ?
CCOCc1cc(CN2CCN(c3cccc(C(F)(F)F)c3)CC2)c(O)c2ncccc12 | 0% | . | -2% | ?
COC(=O)[C@@H]1Cc2c([nH]c3ccccc23)C(C)(C)N1C(=O)CCl | 10µM* | -1 | -7% | -14%
CCOC(=O)c1cc2c(=Cc3ccc(N(C)C)cc3)c3ccccc3n2[n+]1C | 4% | -4 | ? | 8.2µM*
COc1ccc(N2C(=O)CCSC23C(=O)N(Cc2ccc(F)cc2)c2ccccc23)cc1Cl (configuration not stated) | 12% | . | -9% | -8%
CC(C)n1c(NCCc2ccccc2)nc2c1c(=O)n(C)c(=O)n2C | 0% | -1 | -5% | 13µM*
Cc1cccc(N2CCN(C(=O)C3CCN(Cc4nc(-c5ccc(Cl)cc5)oc4C)CC3)CC2)c1C | 1% | . | -4% | .
O=C(COc1ccc(Cl)cc1)Nc1cccc(S(=O)(=O)NC2=NCCCCC2)c1 | 0% | -1 | -18% | 26µM*
COc1cc(NC(=O)c2ccco2)c(OC)cc1NC(=O)c1cc(OC)c(OC)c(OC)c1 | 0% | -1 | 8% | -9%
O=C(Nc1ncc2c(n1)-c1ccccc1CC2)c1ccc(F)cc1 | 17% | -4 | -5% | -8%
O=S(=O)(c1ccc2nc(Cl)c(Cl)nc2c1)N1CCN(S(=O)(=O)c2c(F)cccc2F)CC1 | . | . | 0% | -13%
Cc1oc(-c2ccc(C(=O)Nc3ccc(F)cc3F)cc2)nc1COc1ccccc1 | -1% | . | 4% | ?
CC1=C(C(=O)OCc2ccccc2)C(c2cccc(Br)c2)NC(=O)N1 (configuration not stated) | 0% | 1 | 0% | -19%
SMILES | Nrf2 ARE act | IL2 activator | A549 viability | Nrf2 inh
COC(=O)c1ccc(C[n+]2ccccc2)cc1 | 2% | 1 | 1% | -25%
O=C(Nc1cccc(S(=O)(=O)NC2=NCCCCC2)c1)c1ccc(Cl)cc1 | 0% | -4 | -20% | 15µM*
Cc1ccc(Nc2nc(N)nc(CSC(=S)N3CCN(c4ccccc4)CC3)n2)cc1 | 3% | -4 | -2% | -35%
Cc1nc2nc(NCc3cccc(Cl)c3)[nH]n2c(=O)c1Cc1ccccc1 | 0% | . | 2% | -4%
COc1ccc([N+](=O)[O-])cc1NC(=O)C(C)OC(=O)/C=C/c1ccco1 (configuration not stated) | 13µM* | 0 | 12% | -19%
Cc1ccc(CNc2ccc([N+](=O)[O-])cc2C(N)=O)cc1 | 9% | 0 | -11% | 20%
O=C(Nc1ccc(F)cc1)N1CCN(c2nc3ccccc3s2)CC1 | 2% | 0 | -7% | 21µM*
Clc1cccc(-n2ncc3c(NC4CCCCC4)ncnc32)c1 | -1% | . | -4% | .
COc1cc(CNc2ncnc3ccc(-c4c(C)noc4C)cc23)cc(OC)c1OC | . | . | 2% | -15%
COc1ccc(N2CCN(C(=O)CCS(=O)(=O)c3cc4c(cc3Cl)NC(=O)CO4)CC2)cc1 | 0% | . | 10% | 15%
O=C(Nc1ccc(S(=O)(=O)N2CCCC2)cc1)c1ccc(F)cc1 | 0% | 0 | 2% | -1%
CCn1cc(-c2cc(C(=O)O)c3ccccc3n2)cn1 | 4% | -1 | -4% | 18µM*
Nc1ccn([C@@H]2O[C@H](CO)[C@@H](O)[C@H]2O)c(=O)n1 | -1% | 0 | 2% | -16%
CCNC(=S)N(CCc1c(C)[nH]c2ccc(Cl)cc12)Cc1ccco1 | -2% | -3 | ? | 21µM*
COc1ccc(OC)c(CNC(=O)c2cnc3c(C)cccn3c2=O)c1 | 1% | . | 3% | .
CCOC(=O)c1sc(NC(=O)CSc2n[nH]c(-c3ccccc3)n2)c(C#N)c1C | 3% | -2 | -23% | 23µM*
CSc1ccc(/C=N/NC(=O)CNc2cccc3ccccc23)cc1 | 3% | 0 | -4% | -18%
Cc1cccc(N=Nc2cn[nH]c2-c2ccco2)c1 | ? | 0 | -13% | 2%
Cc1ccc(S(=O)(=O)N2CCCc3cc(NS(=O)(=O)c4ccc(C)c(C)c4)ccc32)cc1 | 1% | . | -14% | .
O=C(Nc1nc2c(Cl)cccc2s1)c1ccc([N+](=O)[O-])o1 | 5µM* | 1 | -10% | 6%
CCCNC(=O)Cc1c(C)n(C(=O)c2ccc(Cl)cc2)c2ccc(OC)cc12 | 0% | -2 | -20% | 18µM*
N#Cc1nc(Nc2cc(F)cc(F)c2)c2ncn(CCO)c2n1 | . | . | -20% | -6%
Cc1ccc(C)c(N2CCN(c3cc(C)nc4c(-c5ccc(Cl)cc5)c(C)nn34)CC2)c1 | 2% | . | 4% | ?
Nc1nc(CSC(=S)N2CCN(c3ccccc3)CC2)nc(Nc2ccccc2)n1 | 3% | -4 | -7% | 16µM*
COc1ccc(N2CCN(CCCNC(=O)c3c(C)nn(-c4ccc(F)cc4)c3-n3cccc3)CC2)cc1 | 3% | . | -14% | ?
Cc1ccccc1Cn1c(=O)n(CCCCC(=O)NCc2ccccc2Cl)c(=O)c2ccccc21 | -1% | . | 0% | -17%
Cc1ccc(-n2ncc(C(=O)NCc3cccs3)c2C2CCN(C(=O)OC(C)(C)C)CC2)cc1C | -1% | . | -20% | 21µM*
O=C(CSc1oc(-c2ccco2)nc1S(=O)(=O)c1ccc(Cl)cc1)Nc1ccc(F)cc1 | 0% | . | 4% | 7%[9.27 µM]

Source: PubChem (National Center for Advancing Translational Sciences (NCATS))
